From PubChem BioAssay (NCATS)
“And” between values parts separate entries of the source, which are not always exact repeats. Identical values can stand only once. Inconclusive results are not listed. The source made the active and inactive calls. Unless noted, calls come from the whole dose curve.

What was measured:
[1] = Cell Viability - N2a (AID 540; active = well fitted curve in the direction sought with a large enough effect; an effect the other way counts as inactive or inconclusive;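 note: plate controls were DMSO alone for no effect and tamoxifen control for full effect; nearly all actives have a fitted effect of over 45% in size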); conditions: N2a mouse neuroblastoma cell viability; activity change, negative = cytotoxicity: at 92.2 µM (top of the series)
Method in brief: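 CellTiter-Glo ATP luminescence, read 20 min after reagent at room temperature, reported viability following 40 h compound treatment at 37 °C. N2a mouse neuroblastoma cells seeded 1500/well; Hill equation gave AC50.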

[2] = Cell Viability - NIH 3T3 (AID 541; active = well fitted curve in the direction sought with a large enough effect; an effect the other way counts as inactive or inconclusive;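 note: cells exposed to compound for 40 hours; plate controls were DMSO alone for no effect and tamoxifen positive control for full effect; nearly all actives have a fitted effect of over 25% in size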); conditions: NIH 3T3 cell viability, qHTS; activity change, negative = cytotoxicity: at 92.2 µM (top of the series)
Method in brief: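 Intracellular ATP (CellTiter-Glo luminescence, 20 min at room temperature) measured after 40 hr compound exposure at 37 °C of 1000 NIH 3T3 mouse fibroblasts/well in complete medium; AC50 derived by Hill-equation modelling of qHTS concentration-response curves.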

[3] = Cell Viability - H-4-II-E (AID 543; active = well fitted curve in the direction sought with a large enough effect; an effect the other way counts as inactive or inconclusive;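 note: cells exposed to compound for 40 hours; % is set by controls: 0 for no effect and ±100 for the full control effect; nearly all actives have a fitted effect of over 35% in size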)
Method in brief: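 CellTiter-Glo luminescence (intracellular ATP) measured after 40 h compound exposure at 37 °C in H-4-II-E rat hepatoma cells seeded at 1500/well. Values are AC50s fitted with the standard Hill equation.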

[4] = Cell Viability - SH-SY5Y (AID 544; active = well fitted curve in the direction sought with a large enough effect; an effect the other way counts as inactive or inconclusive;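 note: cells exposed to compound for 40 hours; nearly all actives have a fitted effect of over 55% in size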); conditions: SH-SY5Y neuroblastoma cell viability; viability change, negative = cytotoxic: at 92.2 µM (top of the series)
Method in brief: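 Cytotoxicity measured via ATP-dependent luciferase luminescence (CellTiter-Glo) following 40 h, 37 °C exposure of 1500 SH-SY5Y cells per well. Concentration-response data were fitted with the standard Hill equation to give AC50.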

[5] = Cellular Toxicity (caspase-3) Jurkat (AID 655; active = well fitted curve in the direction sought with a large enough effect; an effect the other way counts as inactive or inconclusive;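 note: cells exposed to compound for 16 h at 37 °C before reading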); conditions: Jurkat caspase-3 activation, luminescence; caspase-3 activation: at 92.2 µM (top of the series), DMSO = 0%, tamoxifen = 100%
Method in brief: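 Caspase 3/7 activation is scored as increased luminescence in Jurkat cells cultured with compound for 16 hours in complete medium. AC50 values come from Hill fits of qHTS concentration-response data normalized to DMSO and 100 uM tamoxifen controls.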

[6] = target: Estrogen receptor (Homo sapiens) (UniProt P03372); test: qHTS assay for small molecule antagonists of estrogen receptor alpha signaling (AID 588513; active = well fitted curve in the direction sought with a large enough effect in the signal ratio, with a control signal flat, not every such curve was filed as active; the % refers to the signal ratio; note: % is set by controls: 0 for no effect and ±100 for the full control effect)
Chain of Estrogen receptor (Homo sapiens) (P03372 whole entry, looked up): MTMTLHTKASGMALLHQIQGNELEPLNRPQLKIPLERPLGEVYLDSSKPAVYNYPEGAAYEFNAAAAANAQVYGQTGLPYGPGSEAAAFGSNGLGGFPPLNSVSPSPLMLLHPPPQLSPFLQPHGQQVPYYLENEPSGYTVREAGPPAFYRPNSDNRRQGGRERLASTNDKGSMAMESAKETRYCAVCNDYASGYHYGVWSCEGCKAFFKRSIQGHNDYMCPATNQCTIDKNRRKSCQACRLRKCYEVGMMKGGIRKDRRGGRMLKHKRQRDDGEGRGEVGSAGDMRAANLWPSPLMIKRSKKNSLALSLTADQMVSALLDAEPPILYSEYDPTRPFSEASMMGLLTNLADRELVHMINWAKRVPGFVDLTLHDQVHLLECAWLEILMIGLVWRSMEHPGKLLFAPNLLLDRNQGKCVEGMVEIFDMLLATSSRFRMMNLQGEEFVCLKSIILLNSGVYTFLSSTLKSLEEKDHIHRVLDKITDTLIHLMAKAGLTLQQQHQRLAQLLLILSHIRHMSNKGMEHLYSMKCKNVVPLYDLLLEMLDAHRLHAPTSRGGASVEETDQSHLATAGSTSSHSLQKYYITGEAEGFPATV
Method in brief: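 Cells were plated at 5000/well and incubated 4 h at 37 C. Compounds were added as 1:2 dilution series, duplicates. 17-beta-estradiol (0.5nM final) was added for 18 h before CCF4 detection.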

[7] = target: Estrogen receptor (Homo sapiens) (UniProt P03372); test: qHTS assay for small molecule agonists of estrogen receptor alpha signaling (AID 588514);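 note: 0% = vehicle only and 100% = reference agonist; nearly all actives have a fitted effect of over 70% in size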
Method in brief: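 EC50 and efficacy came from Hill fits of beta-lactamase reporter signal (CCF4 dye, 2 h at room temperature) scaled between DMSO and 20 nM 17-beta-estradiol. Agonist mode: HEK293 ER-alpha-UAS-bla cells in charcoal/dextran-stripped serum medium, 18 h compound exposure at 37 C.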

[8] = target: Bile acid receptor (Homo sapiens) (UniProt Q96RI1); test: qHTS assay for small molecule antagonists of farnesoid X receptor signaling (AID 588526); note: % is set by controls: 0 for no effect and ±100 for the full control effect
Chain of Bile acid receptor (Homo sapiens) (Q96RI1 whole entry, looked up): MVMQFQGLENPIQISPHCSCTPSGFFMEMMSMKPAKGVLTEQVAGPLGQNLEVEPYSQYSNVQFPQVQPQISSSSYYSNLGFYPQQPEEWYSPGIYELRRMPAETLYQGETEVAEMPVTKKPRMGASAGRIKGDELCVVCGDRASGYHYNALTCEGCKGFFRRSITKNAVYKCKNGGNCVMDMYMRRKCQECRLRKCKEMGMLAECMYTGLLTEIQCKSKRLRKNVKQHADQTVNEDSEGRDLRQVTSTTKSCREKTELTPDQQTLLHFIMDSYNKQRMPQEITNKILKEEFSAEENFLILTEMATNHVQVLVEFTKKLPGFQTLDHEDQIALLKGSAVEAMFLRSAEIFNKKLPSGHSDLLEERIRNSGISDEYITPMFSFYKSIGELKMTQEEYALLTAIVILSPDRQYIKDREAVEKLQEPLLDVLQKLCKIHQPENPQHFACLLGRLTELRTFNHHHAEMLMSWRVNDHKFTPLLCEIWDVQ
Method in brief: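 Antagonist mode: titrated compounds tested against chenodeoxycholic acid stimulation (normalized to 50 uM CDCA and DMSO) in GeneBLAzer HEK293T cells for 16 h. Beta-lactamase read by CCF4 fluorescence; IC50 from Hill fits.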

[9] = target: Bile acid receptor (Homo sapiens) (UniProt Q96RI1); test: qHTS assay for small molecule agonists of farnesoid X receptor signaling (AID 588527); conditions: HEK293T FXR-UAS-bla, beta-lactamase ratio, 16 h; stronger effect = higher value;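 note: 0% = vehicle basal and 100% = reference agonist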
Method in brief: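 Quantitative HTS used FXR-UAS-bla HEK293T cells with 16 h compound incubation at 37 C. EC50 values came from concentration-response curves normalized to chenodeoxycholic acid.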

[10] = qHTS assay for small molecule antagonists of peroxisome proliferator-activated receptor delta signaling (AID 588535); conditions: HEK293T PPARd-UAS-bla, beta-lactamase FRET ratio, 18 h; 460 nm channel;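 note: cells co-treated with a PPAR-delta agonist as stimulator during compound exposure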
Method in brief: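 Fluorescence from CCF4-loaded GeneBLAzer PPAR-delta-UAS-bla HEK293T cells (2 hrs RT loading) quantified reporter inhibition after an 18 hr, 37 C compound exposure across a titration.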

[11] = target: Vitamin D3 receptor (Homo sapiens) (UniProt P11473); test: qHTS assay for small molecule antagonists of vitamin D receptor signaling (AID 588541);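 note: receptor activated by calcitriol during compound treatment; % is set by controls: 0 for no effect and ±100 for the full control effect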
Chain of Vitamin D3 receptor (Homo sapiens) (P11473 whole entry, looked up): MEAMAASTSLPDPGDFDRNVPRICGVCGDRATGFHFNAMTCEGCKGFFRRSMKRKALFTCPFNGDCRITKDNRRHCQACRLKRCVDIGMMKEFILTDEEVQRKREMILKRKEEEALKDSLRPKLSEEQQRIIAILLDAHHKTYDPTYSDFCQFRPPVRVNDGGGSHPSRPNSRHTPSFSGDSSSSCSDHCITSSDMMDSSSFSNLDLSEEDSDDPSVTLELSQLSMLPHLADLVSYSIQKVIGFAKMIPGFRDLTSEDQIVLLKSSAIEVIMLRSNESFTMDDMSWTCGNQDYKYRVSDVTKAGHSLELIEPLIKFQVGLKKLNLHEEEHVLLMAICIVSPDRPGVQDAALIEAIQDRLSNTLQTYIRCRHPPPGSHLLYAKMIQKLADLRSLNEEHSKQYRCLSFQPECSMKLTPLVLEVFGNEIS
Method in brief: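 VDR-UAS-bla HEK293T cells in 2% charcoal-stripped FBS were stimulated with 1-alpha,25-dihydroxyvitamin D3 (3 nM final) plus compound for 16 h at 37 C. The beta-lactamase CCF4 readout was normalized to 50 nM agonist and DMSO, and Hill fits gave IC50.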

[12] = target: Retinoic acid receptor RXR-alpha (Homo sapiens) (UniProt P19793); test: qHTS assay for small molecule agonists of retinoid X receptor alpha signaling (AID 588544);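 note: 0% = DMSO basal wells and 100% = reference agonist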
Chain of Retinoic acid receptor RXR-alpha (Homo sapiens) (P19793 whole entry, looked up): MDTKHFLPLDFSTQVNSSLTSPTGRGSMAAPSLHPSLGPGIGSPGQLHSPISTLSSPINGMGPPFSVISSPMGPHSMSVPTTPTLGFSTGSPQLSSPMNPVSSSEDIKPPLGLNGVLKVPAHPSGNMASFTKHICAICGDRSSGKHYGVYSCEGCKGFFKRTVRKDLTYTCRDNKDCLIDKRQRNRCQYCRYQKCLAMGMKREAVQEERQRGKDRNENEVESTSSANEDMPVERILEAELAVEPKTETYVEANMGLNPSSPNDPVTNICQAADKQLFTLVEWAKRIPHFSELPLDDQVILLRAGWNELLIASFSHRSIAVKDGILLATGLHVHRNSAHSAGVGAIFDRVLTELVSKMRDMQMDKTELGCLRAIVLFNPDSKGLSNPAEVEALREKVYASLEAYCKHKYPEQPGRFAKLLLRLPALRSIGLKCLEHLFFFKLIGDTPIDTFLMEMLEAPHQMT

[13] = qHTS assay for small molecule disruptors of the mitochondrial membrane potential - 1 hr assay (AID 651754); note: % is set by controls: 0 for no effect and ±100 for the full control effect; nearly all actives have a fitted effect of over 35% in size
Method in brief: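 Mitochondrial potential in living HepG2 cells after 1 hr compound treatment at 37C was read with Mito-MPS dye added for a further 30 min. Red aggregate and green monomer fluorescence were measured; loss of potential leaves dye as cytoplasmic monomers.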

[14] = Cell Viability - BJ (AID 421); conditions: BJ fibroblast viability, qHTS;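 note: potency is the fitted concentration of half-maximal effect; cells exposed to compound for 40 hours at 37 °C before readout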
Method in brief: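 Quantitative HTS: ATP depletion in BJ cells after 40 hr compound exposure in complete culture medium, detected with CellTiter-Glo; AC50 from standard Hill fits.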

[15] = Cell Viability - SK-N-SH (AID 435); conditions: SK-N-SH neuroblastoma cell viability qHTS; note: potency is the fitted concentration of half-maximal effect
Method in brief: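 Cells seeded at 1500 per well and incubated 5 hr at 37 °C. Compound added, then 40 hr at 37 °C. CellTiter-Glo added, 20 min at room temperature, luminescence read.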

[16] = target: Glucocorticoid receptor (Homo sapiens) (UniProt P04150); test: qHTS assay for small molecule agonists of glucocorticoid receptor signaling (AID 588532; active = well fitted curve in the direction sought with a large enough effect in the signal ratio, with a control signal flat; the % refers to the signal ratio;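 note: 100% = dexamethasone at 0.1 µM and 0% = DMSO only wells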); conditions: HeLa MMTV-bla, beta-lactamase ratio, agonist, 18 h; stronger effect = higher value; percent of dexamethasone control, DMSO zero
Chain of Glucocorticoid receptor (Homo sapiens) (P04150 whole entry, looked up): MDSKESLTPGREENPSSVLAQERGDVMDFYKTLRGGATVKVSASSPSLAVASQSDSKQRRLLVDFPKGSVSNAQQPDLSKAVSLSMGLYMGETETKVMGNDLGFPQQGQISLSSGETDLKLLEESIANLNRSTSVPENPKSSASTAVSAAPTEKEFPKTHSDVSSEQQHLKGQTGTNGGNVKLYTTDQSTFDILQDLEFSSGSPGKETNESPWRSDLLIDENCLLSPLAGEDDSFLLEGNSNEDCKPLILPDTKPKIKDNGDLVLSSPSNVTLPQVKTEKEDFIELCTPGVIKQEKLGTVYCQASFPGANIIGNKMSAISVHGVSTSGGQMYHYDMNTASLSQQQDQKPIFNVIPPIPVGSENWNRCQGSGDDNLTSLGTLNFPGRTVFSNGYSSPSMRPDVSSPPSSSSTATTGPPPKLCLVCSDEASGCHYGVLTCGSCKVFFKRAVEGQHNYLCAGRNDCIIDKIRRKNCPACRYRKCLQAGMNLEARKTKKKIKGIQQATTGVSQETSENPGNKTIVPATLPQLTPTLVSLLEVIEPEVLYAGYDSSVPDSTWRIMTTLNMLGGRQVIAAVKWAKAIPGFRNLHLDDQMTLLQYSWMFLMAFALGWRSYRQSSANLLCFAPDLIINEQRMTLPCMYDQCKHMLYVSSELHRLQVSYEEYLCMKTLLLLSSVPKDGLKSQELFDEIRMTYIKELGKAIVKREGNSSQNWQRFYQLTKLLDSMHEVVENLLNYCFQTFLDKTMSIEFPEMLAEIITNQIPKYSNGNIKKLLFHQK
Method in brief: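 Cells were plated and rested 3-5 h at 37 C, compounds were added in titration and incubated 18 h, then CCF4 substrate was loaded for 2 h at RT before reading blue/green fluorescence. EC50 came from Hill-equation fitting.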

[17] = target: Peroxisome proliferator-activated receptor delta (Homo sapiens) (UniProt Q03181); test: qHTS assay for small molecule agonists of peroxisome proliferator-activated receptor delta signaling (AID 588534);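 note: 0% = DMSO basal wells and 100% = positive control agonist at 10 µM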
Chain of Peroxisome proliferator-activated receptor delta (Homo sapiens) (Q03181 whole entry, looked up): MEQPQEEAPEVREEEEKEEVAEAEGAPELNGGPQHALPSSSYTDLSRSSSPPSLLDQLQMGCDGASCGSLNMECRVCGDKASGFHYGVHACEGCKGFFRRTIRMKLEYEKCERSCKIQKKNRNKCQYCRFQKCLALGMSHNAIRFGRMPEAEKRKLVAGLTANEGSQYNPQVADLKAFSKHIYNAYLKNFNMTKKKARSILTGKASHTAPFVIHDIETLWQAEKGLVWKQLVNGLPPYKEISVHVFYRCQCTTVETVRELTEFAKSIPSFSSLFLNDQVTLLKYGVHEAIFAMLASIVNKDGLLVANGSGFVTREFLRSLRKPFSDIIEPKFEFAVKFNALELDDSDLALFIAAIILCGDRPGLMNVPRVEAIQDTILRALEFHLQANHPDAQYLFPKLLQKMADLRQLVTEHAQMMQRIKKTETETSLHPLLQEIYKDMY
Method in brief: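 Agonist-mode beta-lactamase reporter readout (CCF4 dye, 2 h at RT) after 18 h at 37 °C exposure to a titration; Hill-equation fitting gave EC50 and maximal response.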

[18] = qHTS assay for small molecule agonists of the antioxidant response element (ARE) signaling pathway (AID 651741; active = well fitted activation curve with a large enough effect in the signal ratio; the % refers to the signal ratio; note: potency is the fitted concentration of half-maximal effect; for activation: % of control where 0% means no effect)
Method in brief: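 Stably integrated ARE-beta-lactamase reporter HepG2 cells; 16 h compound incubation, 37 C; LiveBLAzer FRET substrate 2 h at room temperature; fluorescence intensity.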

[19] = target: Glucocorticoid receptor (Homo sapiens) (UniProt P04150); test: qHTS assay for small molecule antagonists of glucocorticoid receptor signaling (AID 588533; active = well fitted inhibition curve with a large enough effect in the signal ratio, with a control signal flat, not every such curve was filed as active; the % refers to the signal ratio; note: % is set by controls: 0 for no effect and ±100 for the full control effect)
Method in brief: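 Antagonist-mode qHTS: compound titrations added to GRE-bla HeLa cells, then dexamethasone 2 nM final; 18 h, 37 C. CCF4 FRET fluorescence normalized to dexamethasone and DMSO; IC50 from Hill fit.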

[20] = target: Peroxisome proliferator-activated receptor gamma (Homo sapiens) (UniProt P37231); test: qHTS assay for small molecule antagonists of peroxisome proliferator-activated receptor gamma signaling (AID 588537; active = well fitted inhibition curve with a large enough effect in the signal ratio, with a control signal flat, not every such curve was filed as active; the % refers to the signal ratio;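 note: reporter cells co-stimulated with 50 nM rosiglitazone agonist during compound treatment; % of control where 0% means no effect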)
Chain of Peroxisome proliferator-activated receptor gamma (Homo sapiens) (P37231 whole entry, looked up): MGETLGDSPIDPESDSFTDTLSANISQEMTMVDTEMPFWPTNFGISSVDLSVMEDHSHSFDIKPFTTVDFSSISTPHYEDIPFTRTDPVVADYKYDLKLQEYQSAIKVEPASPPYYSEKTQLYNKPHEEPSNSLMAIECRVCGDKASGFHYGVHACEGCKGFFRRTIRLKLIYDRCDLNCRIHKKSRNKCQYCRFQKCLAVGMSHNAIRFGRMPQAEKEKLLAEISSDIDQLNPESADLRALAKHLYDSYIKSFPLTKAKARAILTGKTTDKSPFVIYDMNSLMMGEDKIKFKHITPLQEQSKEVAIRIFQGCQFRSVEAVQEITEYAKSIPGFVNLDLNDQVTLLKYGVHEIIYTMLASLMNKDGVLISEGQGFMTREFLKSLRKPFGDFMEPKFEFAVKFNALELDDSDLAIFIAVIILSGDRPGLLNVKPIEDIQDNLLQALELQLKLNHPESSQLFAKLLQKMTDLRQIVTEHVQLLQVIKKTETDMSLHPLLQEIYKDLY
Method in brief: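 Fluorescence at 460 and 530 nm (405 nm excitation) reported beta-lactamase cleavage of CCF4 after 2 h room-temperature loading. HEK293 reporter cells in 1% charcoal/dextran-treated FBS had received compound and rosiglitazone for 16 h.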

CC(C)OS(C)(=O)=O
inactive: Potency [1] | Potency [2] | Potency [3] | Potency [4] | caspase-3 activation [5] 1.6% | Potency [6] | Potency [7] | outcome [8] | activation [9] -3.78% | outcome [11] | outcome [12] | Potency [13]
-20%: max response [10]

Cc1cc(N=Nc2ccccc2C)ccc1N
active: Potency [18] 1.88 µM and 4.86 µM
inactive: Potency [14] > 92 µM | Potency [15] > 92 µM | Potency [1] | outcome [8] | activation [9] -3.42% and -2.58% | activation [16] -7.11% | outcome [17]
-21.5%: max response [10]

BrCC(Br)(Br)Br
active: Potency [18] 29.8 µM
inactive: Potency [14] > 92 µM | Potency [6] | Potency [7] | activation [9] -2.57% | outcome [17] | outcome [11] | outcome [12] | Potency [13]

O=[N+]([O-])c1ccc(Cl)c(Cl)c1Cl
active: activity change, negative = cytotoxicity [2] -117%
inactive: Potency [1] | Potency [4] | caspase-3 activation [5] -0.417% | Potency [6] | Potency [7] | outcome [17] | outcome [11] | outcome [12]
-19.7%: max response [10]

O=[N+]([O-])c1ccc2c3c(cccc13)CC2
24.6%: max response [10]
inactive: Potency [1] | Potency [3] | caspase-3 activation [5] 0.699% | Potency [6] | Potency [7] | outcome [8] | activation [9] -0.314% and -0.559% | activation [16] -4.28% and -4.51% | outcome [19] | Potency [20] | outcome [11] | outcome [12]

Clc1ccc(C(c2ccccc2Cl)C(Cl)(Cl)Cl)cc1 (stereo not drawn)
active: Potency [18] 75 µM and 61.1 µM
inactive: Potency [14] > 92 µM | caspase-3 activation [5] 5.05% | activation [16] 1.13% | outcome [19] | Potency [20]

CN(C)c1ccc(N(C)C)cc1
inactive: Potency [14] > 92 µM | Potency [15] > 92 µM | caspase-3 activation [5] 1.91% | Potency [6] | Potency [7] | outcome [8] | activation [16] 1.15% | outcome [19] | Potency [20] | outcome [12] | Potency [13]
active: viability change, negative = cytotoxic [4] -98.2% | Potency [18] 42.2 µM

ClC(Br)Br
inactive: Potency [15] > 92 µM | Potency [1] | Potency [2] | Potency [6] | Potency [7] | outcome [8] | outcome [19] | outcome [17] | Potency [20] | outcome [12] | Potency [13]
2.53%: max response [10]

CC(C)[N+](=O)[O-]
inactive: Potency [14] > 92 µM | Potency [1] | Potency [2] | Potency [3] | Potency [4] | caspase-3 activation [5] 1.63% | outcome [8] | activation [9] -1.29% | activation [16] -6.88% | outcome [11] | Potency [18]
7.55%: max response [10]

C=CC(=O)OC
inactive: Potency [15] > 92 µM | Potency [1] | Potency [2] | Potency [4] | caspase-3 activation [5] 0.227% | outcome [8] | activation [9] 1.11% | outcome [17] | Potency [20] | outcome [12] | Potency [18]
